# CYP2C19 inh – human CYP2C19 inhibition; P33261; CYP2C19 Supersomes, luciferin-H EGE luminescence, 30 min; inhibition, % at 5 µM; actives 21% (n = 96,000);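 active = CYP2C19 inhibition above a set limit at 5 µM in the primary screen, cut at about 50% in these data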;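 note: plate controls were negative control wells for no effect and 2.5 mM tranylcypromine positive control for full effect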
# CYP2C9 inh – inhibitors of human CYP2C9; P11712; CYP2C9 Supersomes, luciferin-H conversion, luminescence; inhibition, % at 5 µM; actives 20% (n = 96,000); AID 777;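 active = blocking of liver enzyme CYP2C9 beyond about 50% at 5 µM, limit read from the data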
# Target sequence (P11712 whole entry, looked up): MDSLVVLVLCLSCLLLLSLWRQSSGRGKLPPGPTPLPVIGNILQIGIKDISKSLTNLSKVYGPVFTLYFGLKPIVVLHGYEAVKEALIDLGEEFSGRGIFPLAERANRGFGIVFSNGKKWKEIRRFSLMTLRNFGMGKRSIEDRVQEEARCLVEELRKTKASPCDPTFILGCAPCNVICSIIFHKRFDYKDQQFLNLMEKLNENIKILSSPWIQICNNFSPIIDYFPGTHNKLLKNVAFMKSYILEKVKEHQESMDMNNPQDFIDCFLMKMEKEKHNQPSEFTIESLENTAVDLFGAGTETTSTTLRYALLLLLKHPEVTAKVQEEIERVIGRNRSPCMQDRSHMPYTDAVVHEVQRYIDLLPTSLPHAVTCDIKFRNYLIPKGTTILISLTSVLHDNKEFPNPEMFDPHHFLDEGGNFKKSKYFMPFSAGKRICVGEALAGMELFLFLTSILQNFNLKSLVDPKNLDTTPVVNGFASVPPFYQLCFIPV
# CYP2C19 activ – activators of human cytochrome P450 2C19; P33261; recombinant CYP2C19, luciferin-H EGE luminescence; active compounds read high; 0 = fully inhibited enzyme, 1 = untreated enzyme; activation factor at 5 µM; 96,000 tested, under 10 active;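 active = activation factor of at least 2 at 5 µM in the primary screen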;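 note: 0 = wells with 2.5 mM tranylcypromine and 1 = vehicle-only wells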
# sEH inhibitor – inhibitors of human soluble epoxide hydrolase. recombinant human sEH enzymatic activity assay. P34913. AID 707. inhibition, % at 2 µM. actives 0.34% (n = 91,000); in the data active = inhibition above about 80%
# sEH act – activators of human soluble epoxide hydrolase; purified human sEH enzymatic activity, activator screen; activation, % at 2 µM; actives 0.04% (n = 91,000); AID 717; in the data active = activation above about 37%
# CYP2C9 act – activators of human CYP2C9. P11712. recombinant CYP2C9, luciferin-H conversion, luminescence; active compounds read high; factor 1 = untreated enzyme, 0 = blocked. activation factor at 5 µM. actives 1.4% (n = 96,000);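 active = activation factor of 2 or more for CYP2C9 at a 5 µM dose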;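 note: 0 = sulfaphenazole-blocked wells and 1 = vehicle-only wells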
# The depositor's hits bear a star; / = no result shown. The list is not random: actives were taken first. Their share in the collection is about 27%.
SMILES,CYP2C19 inh,CYP2C9 inh,CYP2C19 activ,sEH inhibitor,sEH act,CYP2C9 act
CNC(=O)C(Sc1nc(C)nc2c1oc1ccccc12)C(C)=O (stereo not given),55*,61*,0.5,1,0,0.4
COCCCNC(=O)c1c(-c2ccccc2)noc1C,7,1,0.9,-23,23,1
N#Cc1cc2ccccc2nc1SCc1cccnc1,52*,40,0.5,/,/,0.6
Cc1cc(C)n(-c2nc(NCc3cccnc3)c3c4c(sc3n2)COC(C)(C)C4)n1,39,59*,0.6,0,0,0.4
Cc1onc(-c2ccccc2Cl)c1C(=O)Nc1ccc(-c2nnc3n2CCCCC3)cc1,18,3,0.8,-13,16,1
O=C(CN1CCSCC1)c1c[nH]c2ccccc12,64*,37,0.4,-3,5,0.6
Cc1cccc(C)c1NC(=O)C(NC=O)c1ccc(Cl)cc1 (stereo not given),58*,-5,0.4,0,0,1.1
CC(NC(=O)c1cccc(C(F)(F)F)c1)C1CCCO1 (stereo not given),29,12,0.7,7,-4,0.9
COc1ccc(CC(=O)N2CC(C)CC(C)C2)cc1 (stereo not given),41,-3,0.6,-9,6,1
O=C(Nc1cccc(C(F)(F)F)c1)C1CCN(S(=O)(=O)c2cnc[nH]2)CC1,55*,82*,0.5,/,/,0.2
Cn1c(=O)c2[nH]c(CN(Cc3ccccc3)Cc3ccccc3)nc2n(C)c1=O,6,81*,0.9,5,-5,0.2
O=C(c1ccccc1)N1CCN(C(=O)c2ccc(OC(F)(F)F)cc2)CC1,3,13,1,15,-13,0.9
Cc1ccc(NC(=O)CN(c2ccc3c(c2)OCO3)S(=O)(=O)c2c(C)n[nH]c2C)cc1,/,/,/,0,-1,/
Cc1nn(Cc2ccc(C(=O)N3c4ccc(F)cc4CCC3C)o2)c(C)c1Br (stereo not given),87*,48,0.1,9,-9,0.5
O=C(NC1CC1)c1ccc(CSCc2cccc(F)c2)o1,40,27,0.6,-15,14,0.7
Cc1sc(NC(=O)c2cccs2)c(C(N)=O)c1C,66*,81*,0.3,-8,5,0.2
CCc1ccc(NC(=O)CSc2nnc(CNC(=O)c3c(F)cccc3Cl)o2)cc1,21,52*,0.8,15,-13,0.5
CCC(C)(C)n1nnnc1C(c1ccc(O)c(OC)c1)N1CCc2ccccc2C1 (stereo not given),32,33,0.7,10,-11,0.7
Cc1ccc(C(=O)OCC(=O)Nc2sc3c(c2C#N)CCCCC3)cc1NC(=O)c1ccco1,60*,92*,0.4,-1,0,0.1
O=C(O)CCCCCNC(=O)c1cccc(Br)c1,-7,4,1.1,12,-10,1
N#CC(C(=O)Nc1ccc(Cl)c(Cl)c1)=C1Nc2ccccc2N1,4,7,1,3,-1,0.9
O=[N+]([O-])c1ccc2c(c1Nc1ccccc1)=NC1(CCCCC1)N=2,10,53*,0.9,6,-4,0.5
Cc1cc(C)n(C(=O)c2cccc(S(=O)(=O)N3CCCC3)c2)n1,76*,72*,0.2,/,/,0.3
Cc1c(Br)c([N+](=O)[O-])nn1C(C)C(=O)NCc1cccnc1 (stereo not given),76*,57*,0.2,-11,9,0.4
C/C(=N/NS(=O)(=O)c1ccc(Cl)cc1)c1cccc(NC(=O)c2ccc(Cl)cc2Cl)c1,75*,97*,0.3,-3,4,0
SMILES,CYP2C19 inh,CYP2C9 inh,CYP2C19 activ,sEH inhibitor,sEH act,CYP2C9 act
Cc1ccc(N2CC(C(=O)Nc3ccccn3)CC2=O)cc1 (stereo not given),25,24,0.8,0,0,0.8
CCOC(=O)c1ccc(CNC(=O)c2n[nH]c(=O)c3ccccc23)o1,16,40,0.8,/,/,0.6
COc1ccc(CC(=O)Nc2ccc(-c3noc(COc4ccccc4C)n3)cc2)cc1,10,21,0.9,/,/,0.8
CC1(C)CC(C)(O)P(=O)(c2ccccc2)O1 (stereo not given),0,-26,1,/,/,1.3
COc1cc(S(=O)(=O)N2CCN(C)CC2)c(OC)cc1Cl,44,-13,0.6,-12,10,1.1
CC1(C)NC(=O)N(CCOCCOc2ccccc2)C1=O,48,18,0.5,6,-7,0.8
CC(=O)OC1c2ccccc2C(=O)N1Cc1ccccc1 (stereo not given),51*,-17,0.5,-16,15,1.2
CCOC(=O)c1nn(-c2cccc(OC)c2)c(-c2ccccc2)c1C(=O)c1ccccc1,47,49,0.5,-9,6,0.5
COc1ccc(C)cc1NC(=O)CSc1nnc(-c2ccccn2)n1Cc1ccco1,45,41,0.6,-6,8,0.6

# Screens (PubChem BioAssay)
